# Measured values from the supplement of paper PMC7156485.
# ± gives the standard deviation of the averaged measurements.
# Tested on: HCC1569
# Test: cell number relative to DMSO (% of DMSO); higher = more cells (less growth inhibition / toxicity)
# Settings: concentration: 10 µM; 24 h
# Method in brief: (§1)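 Using 384-well plates with 800 cells per well in RPMI plus 10% FBS, HCC1569 and TDF cells were exposed to compounds at 10 µM, in triplicate, for 24 h at 37 °C. Imaging of six fields per well at ×10 followed H1.0 and DAPI staining. The reported quantity, H1.0 nuclear intensity or cell number, is a median of replicates given as percent of the plate control, and HCC1569 values were smoothed for positional effects.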
# 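Further: TDF denotes transformed human dermal fibroblasts of mesenchymal origin.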
row,Compound,cell number
1,O=C(Nc1nc2ccccc2n1CCN1CCOCC1)c1cccc([N+](=O)[O-])c1 [IRAK-1/4 Inhibitor],98.2
2,O=c1cc(-c2ccc(O)cc2)oc2cc(OC3OC(CO)C(O)C(O)C3O)c(C3OC(CO)C(O)C(O)C3O)c(O)c12 (configuration not stated) [Saponarin],98.8
3,COc1ccc(COc2ccc(Cc3cnc(N)nc3N)cc2OC)cc1 [cFMS Receptor Tyrosine Kinase Inhibitor],100
4,Cl.Cl.O=C(O)COCCN1CCN(C(c2ccccc2)c2ccc(Cl)cc2)CC1 (configuration not stated) [Cetirizine 2HCl],98.9
5,O=C(O)CN(CCOCCOCCN(CC(=O)O)CC(=O)O)CC(=O)O,99.4
6,CN1CCN(C2Cc3ccccc3Sc3ccc(Cl)cc32)CC1.O=C(O)C=CC(=O)O (configuration not stated) [Clorotepine maleate],98.5
7,Cl.c1ccc(-n2c(C3=NCCN3)cc3ccccc32)cc1,98.8
8,CCCCCC(O)C=CC1C(O)CC(O)C1CC=CCCCC(=O)O (racemic),106
9,CCCN(CCC)C(=O)C(CCC(=O)O)NC(=O)c1ccccc1 (configuration not stated) [Proglumide],109
10,CC(C)NCC(O)COc1ccc(CCOCC2CC2)cc1.Cl (configuration not stated) [Betaxolol hydrochloride],102
11,"O.c1cnc2c(c1)ccc1cccnc12 [1,10-Phenanthroline monohydrate]",77.2
12,COc1cc(Cc2cnc(N)nc2N)cc(OC)c1OC [Trimethoprim],99 ± 1.6
13,CC(C)=CCC(O)C1=CC(=O)c2c(O)ccc(O)c2C1=O (configuration not stated) [Shikonin],27
14,CCCCCCCCC=CCCCCCCCC(=O)O [9(E)-Octadecenoic acid],100
15,CCOC(=O)c1cnc2c(cnn2CC)c1NN=C(C)C.Cl [Etazolate hydrochloride],107
16,COc1cc(C2CC(=O)c3c(O)cc(O)cc3O2)ccc1O (configuration not stated) [Homoeriodictyol],97.9
17,NC(N)=NC(N)=Nc1ccccc1 [1-Phenylbiguanide],105
18,COc1cc(NS(C)(=O)=O)ccc1Nc1c2ccccc2nc2ccccc12.Cl [Amsacrine hydrochloride],67.8
19,CCCCCC(O)C=CC1OC(O)CC(O)C1CC=CCCCC(=O)O (configuration not stated) [Thromboxane B2],96.2
20,CCCCCC(=O)C=CC=CCCCCCCCC(=O)O [13-Ketooctadecadienoioc acid],99.9
21,NS(=O)(=O)c1cc(C2(O)NC(=O)c3ccccc32)ccc1Cl (configuration not stated),101
22,COc1cc(=O)n(C)c2c(OCC(O)C(C)(C)O)cccc12 (configuration not stated) [Foliosidine],103
23,NC(=O)C(=O)[O-].[Na+] [Sodium Oxamate],102
24,O=C1CC(c2ccc(O)c(O)c2)Oc2cc(OC3OC(CO)C(O)C(O)C3O)cc(O)c21 (configuration not stated) [Eriodictyol-7-O-glucoside],101
25,CN1CCN(c2nc3cc(C(F)(F)F)ccc3n3cccc23)CC1.O=C(O)C=CC(=O)O,99.3
26,COCC(=O)NCC=Cc1ccc2ncnc(Nc3ccc(Oc4ccc(C)nc4)c(C)c3)c2c1,76.8
27,CN1C(CC(=O)c2ccccc2)CCCC1CC(O)c1ccccc1.Cl (stereo not drawn) [alpha-Lobeline hydrochloride],99.3

# Tested on: TDF
# Test: as above
# Settings: concentration: 10 µM; 24 h
# Method in brief: as §1
row,Compound,cell number
1,N[C@H](C(=O)O)c1cccc(O)c1 [(S)-3-Hydroxyphenylglycine],99.7
2,CCCCCCCCC=CCC=CCC=CCCCC(=O)NCCO [Mead ethanolamide],95.8
3,O=C(O)Cc1sc(-c2ccccc2)nc1-c1ccc(Cl)cc1 [Fentiazac],107
4,CN1CCN(CC(=O)N2c3ccccc3C(=O)Nc3cccnc32)CC1.Cl.Cl [Pirenzepine.2HCl],106
5,CC(CCc1ccc(O)cc1)NCCc1ccc(O)c(O)c1.Cl (configuration not stated) [Dobutamine.HCl],111
6,Br.Br.NC(N)=NCCSSCCN=C(N)N [Guanidinoethyl disulfide dihydrobromide],108
7,CN(C)CCCOC1C(C(O)CO)OC2OC(C)(C)OC21.Cl (configuration not stated) [Amiprilose hydrochloride],106
8,Cc1cccc(Nc2ccccc2C(=O)O)c1C [Mefenamic acid],107
9,CCn1nc(C(=O)O)c(=O)c2cc3c(cc21)OCO3 [Cinoxacin],105
10,CN1C(=O)CC(C(=O)O)C1c1cccnc1 (stereo not drawn) [Trans-4-Cotininecarboxylic acid],100
11,"COC(=O)C1C2CC3c4[nH]c5cc(OC)ccc5c4CCN3CC2CC(OC(=O)c2cc(OC)c(OC)c(OC)c2)C1OC (single isomer, unassigned; (-)) [(-)-Isoreserpine]",107
12,CC12C=Cc3occc3C1CCC13CC(=O)C(CCC12)C3 (configuration not stated) [16-Oxokahweol],98.5
13,"CCCCCC=CCC=CCC=CCC=CCCCCCC(=O)O [7(Z), 10(Z), 13(Z), 16(Z)-Ocosatetraenoic Acid]",114
14,O=C(Nc1nc2ccccc2n1CCN1CCOCC1)c1cccc([N+](=O)[O-])c1 [IRAK-1/4 Inhibitor],104
15,O=c1cc(-c2ccc(O)cc2)oc2cc(OC3OC(CO)C(O)C(O)C3O)c(C3OC(CO)C(O)C(O)C3O)c(O)c12 (configuration not stated) [Saponarin],89.5
16,COc1ccc(COc2ccc(Cc3cnc(N)nc3N)cc2OC)cc1 [cFMS Receptor Tyrosine Kinase Inhibitor],93.7
17,Cl.Cl.O=C(O)COCCN1CCN(C(c2ccccc2)c2ccc(Cl)cc2)CC1 (configuration not stated) [Cetirizine 2HCl],102
18,O=C(O)CN(CCOCCOCCN(CC(=O)O)CC(=O)O)CC(=O)O,105
19,CN1CCN(C2Cc3ccccc3Sc3ccc(Cl)cc32)CC1.O=C(O)C=CC(=O)O (configuration not stated) [Clorotepine maleate],102
20,Cl.c1ccc(-n2c(C3=NCCN3)cc3ccccc32)cc1,92.4

row,Compound,cell number
1,CCCCCC(O)C=CC1C(O)CC(O)C1CC=CCCCC(=O)O (racemic),105
2,CCCN(CCC)C(=O)C(CCC(=O)O)NC(=O)c1ccccc1 (configuration not stated) [Proglumide],112
3,CC(C)NCC(O)COc1ccc(CCOCC2CC2)cc1.Cl (configuration not stated) [Betaxolol hydrochloride],122
4,"O.c1cnc2c(c1)ccc1cccnc12 [1,10-Phenanthroline monohydrate]",44.8
5,COc1cc(Cc2cnc(N)nc2N)cc(OC)c1OC [Trimethoprim],95.9 ± 2.8
6,CC(C)=CCC(O)C1=CC(=O)c2c(O)ccc(O)c2C1=O (configuration not stated) [Shikonin],38.8
7,CCCCCCCCC=CCCCCCCCC(=O)O [9(E)-Octadecenoic acid],108
8,CCOC(=O)c1cnc2c(cnn2CC)c1NN=C(C)C.Cl [Etazolate hydrochloride],101
9,COc1cc(C2CC(=O)c3c(O)cc(O)cc3O2)ccc1O (configuration not stated) [Homoeriodictyol],99.7
10,NC(N)=NC(N)=Nc1ccccc1 [1-Phenylbiguanide],114
11,COc1cc(NS(C)(=O)=O)ccc1Nc1c2ccccc2nc2ccccc12.Cl [Amsacrine hydrochloride],32.3
12,CCCCCC(O)C=CC1OC(O)CC(O)C1CC=CCCCC(=O)O (configuration not stated) [Thromboxane B2],95.2
13,CCCCCC(=O)C=CC=CCCCCCCCC(=O)O [13-Ketooctadecadienoioc acid],97.6
14,NS(=O)(=O)c1cc(C2(O)NC(=O)c3ccccc32)ccc1Cl (configuration not stated),98.1
15,COc1cc(=O)n(C)c2c(OCC(O)C(C)(C)O)cccc12 (configuration not stated) [Foliosidine],112
16,NC(=O)C(=O)[O-].[Na+] [Sodium Oxamate],105
17,O=C1CC(c2ccc(O)c(O)c2)Oc2cc(OC3OC(CO)C(O)C(O)C3O)cc(O)c21 (configuration not stated) [Eriodictyol-7-O-glucoside],94.3
18,CN1CCN(c2nc3cc(C(F)(F)F)ccc3n3cccc23)CC1.O=C(O)C=CC(=O)O,104
19,COCC(=O)NCC=Cc1ccc2ncnc(Nc3ccc(Oc4ccc(C)nc4)c(C)c3)c2c1,94.9
20,CN1C(CC(=O)c2ccccc2)CCCC1CC(O)c1ccccc1.Cl (stereo not drawn) [alpha-Lobeline hydrochloride],108
